High-throughput results deposited in PubChem by National Center for Advancing Translational Sciences (NCATS).
HCV inh: blocks hepatitis C virus | Huh7.5.1 HCVcc-Cre infection, luciferase reporter, 44 h | Potency, µM (series often up to 41.8 µM), usual class: inhibitors | 340,000 tested, 3.4% active
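HCVcc-Cre virus at an moi near 0.5 was added right after compound to cells cultured 4 h from seeding (1,000 cells/well). Luciferase activity was determined 44 h later, 15 min after substrate addition at RT.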
Pf growth 48h: P. falciparum growth inhibition at 48 hours (one generation); P. falciparum luciferase growth in erythrocytes, 48 h; Potency, µM (doses to about 28.7 µM), usual class: inhibitors; 310,000 tested, 5.9% active
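Erythrocytes infected with P. falciparum carrying an integrated firefly luciferase reporter (2% hematocrit, 0.1% parasitemia final) were exposed to compounds in RPMI 1640 with 0.5% Albumax at 37 C, 5% CO2. Growth inhibition was scored as reduced luminescence.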
AmpC inh no detg: inhibitors of E. coli AmpC beta-lactamase without detergent; AmpC nitrocefin hydrolysis, absorbance 480 nm, 0.0001% Triton; Potency, µM (highest dose often 57.1 µM), most hits filed as inhibitors; AID 485341; 330,000 tested, 0.52% active; P00811; further: nearly all actives have a fitted effect of over 20% in size
Target sequence (P00811 whole entry, looked up): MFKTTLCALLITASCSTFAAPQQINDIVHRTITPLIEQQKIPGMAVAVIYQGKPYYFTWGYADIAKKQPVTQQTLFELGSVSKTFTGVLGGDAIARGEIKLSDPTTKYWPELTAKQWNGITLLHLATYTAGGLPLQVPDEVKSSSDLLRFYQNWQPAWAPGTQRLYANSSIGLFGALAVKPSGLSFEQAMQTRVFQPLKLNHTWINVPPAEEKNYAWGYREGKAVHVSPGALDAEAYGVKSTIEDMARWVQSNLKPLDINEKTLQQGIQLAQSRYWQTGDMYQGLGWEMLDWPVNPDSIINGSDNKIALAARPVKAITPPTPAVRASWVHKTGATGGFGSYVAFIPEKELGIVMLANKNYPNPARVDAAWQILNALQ
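AmpC (5.3 nM in the dispensed reagent) in 20 mM phosphate pH 7.0 with 0.01% (detergent screen) or 0.0001% Triton X-100 was preincubated with compounds for 15 min at room temperature. Nitrocefin was then added from an 800 uM solution, and hydrolysis was followed at 480 nm.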
Pf growth 96h: P. falciparum growth inhibition at 96 hour, primary screen for plastid delayed-death inhibitors. P. falciparum luciferase reporter growth, 96 h. Potency, µM (series often up to 28.7 µM), actives largely listed as inhibitors. 320,000 tested, 6.9% active. AID 504834
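Cell-based qHTS: luciferase-tagged P. falciparum in erythrocytes (2% hematocrit, 0.05% parasitemia final) incubated with compounds for 96 hours, 37 C, 5% CO2; luciferase detection reagent then added and luminescence measured.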
AMA1-RON2 inh: inhibitors of Plasmodium falciparum AMA1-RON2 interaction; Potency, µM (doses to about 58.2 µM), actives largely listed as inhibitors; 360,000 tested, 0.2% active; AlphaScreen AMA1-biotinylated RON2 peptide binding; AID 720542; further: nearly all actives have a fitted effect of over 45% in size
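AMA1 (3D7) with his tag at 25 nM final met compounds first, then biotinylated RON2 peptide at 25 nM; detection used donor plus acceptor beads, 10 µg/mL apiece, read by AlphaScreen after 30 min at room temperature.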
AmpC inh detg: blocks E. coli AmpC beta-lactamase in detergent assay | 370,000 tested, 0.041% active | P00811 | AID 485294 | AmpC hydrolysis of nitrocefin, absorbance 480 nm, 0.01% Triton | Potency, µM (titrated, usually from 114 µM), usual class: inhibitors; further: nearly all actives have a fitted effect of over 25% in size
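20 mM phosphate pH 7.0 + 0.01% (detergent screen) or 0.0001% Triton X-100; 5.3 nM AmpC reagent; cpd preinc 15 min RT; nitrocefin (800 uM stock) to start; A480 q20 s × 4 min; Activity was normalised to no-enzyme and no-compound control wells.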
Numbers stand for hits; – = inactive; ? = inconclusive; · = not tested or not shown; [ ] = dose if it differs, or a comment. A selection: hits, their analogues and other compounds. The true share with any hit is near 11%. The call rests on the fitted dose curve; in most records, active means well fitted curve in the direction sought with a large enough effect; inconclusive means small, poorly fitted or top-dose-only effect, or another doubt; inactive means no such curve, though single readings can be large; an effect the other way counts as inactive or inconclusive.

SMILES	HCV inh	Pf growth 48h	AmpC inh no detg	Pf growth 96h	AMA1-RON2 inh	AmpC inh detg
Cc1ccc(OCC(=O)Nc2sc3c(c2C(N)=O)CCCC3)c(C(C)(C)C)c1	·	·	·	·	·	–
O=C(NC1CCCC1)C(c1ccc(N2CCOCC2)cc1)N(Cc1ccco1)C(=O)c1ccco1 (centres undefined)	–	?	–	·	–	–
COc1ccccc1C(=O)NCCSCc1c(F)cccc1Cl	–	?	–	10µM	–	–
CCN(CCn1cccn1)Cc1cn[nH]c1-c1ccc(-c2ccccc2)cc1	–	2.94µM	–	–	–	–
COc1cccc(C(c2nnnn2Cc2ccccc2)N2CCN(C(=O)c3ccco3)CC2)c1OC (centres undefined)	–	9.3µM	–	?	–	–
CC(C1CC2CCC1C2)N1CC(O)=C(c2nc3ccccc3[nH]2)C1=N (centres undefined)	?	?	–	3.3µM	–	–
COc1ccc(CNC(=O)c2cc3ccccn3n2)cc1OC	·	·	·	·	·	–
COc1ccc(COC(=O)c2sc3nc4n(c(=O)c3c2C)CCC4)cc1	?	9.3µM	–	?	–	–
CC1CCN(CCCNC(=O)c2ccc3c(=O)n(CCc4ccccc4)c(=O)[nH]c3c2)CC1	8.9µM	·	–	?	–	–
Cc1sc2nc(C(C)C)nc(SCC(=O)NC3CC3)c2c1C	–	–	–	–	–	14.1µM
O=C(Nc1ccc(Cl)cc1)C1CCC(=O)N1Cc1ccccc1Cl (centres undefined)	–	9.3µM	–	4.7µM	–	–
COc1ccc(C2CC(C(F)(F)F)n3nc(CO)c(Cl)c3N2)cc1OC (centres undefined)	–	–	–	7.38µM	?	–
CCCCc1ccc(NC(=O)CSc2nc3ccccc3nc2N2CCCCC2)cc1	·	·	·	·	·	–
COc1ccccc1NC(=S)N(CCN1CCOCC1)Cc1ccccc1F	–	–	–	–	–	–
CC(C)(C)C(=O)Nc1nc2c(s1)COc1ccccc1-2	?	?	0.71µM	?	–	?
CCOC(=O)C1(C)C=C(Nc2ccc(O)cc2)C(=O)N1c1ccc(O)cc1 (centres undefined)	–	11.7µM	–	10.4µM	–	–
COc1cc(NC(=O)CSc2nc(-c3ccc(C(C)C)cc3)no2)cc(OC)c1	·	·	·	·	·	–
Cn1c2cc([N+](=O)[O-])sc2c2cnn(Cc3ccccc3F)c(=O)c21	·	?	–	?	·	–
COc1cccc(CNC(=O)CN(c2ccc(C)cc2)S(=O)(=O)N(C)C)c1OC	·	·	·	·	·	–
CC(=O)NC(CC(=O)OCC(=O)c1c(N)n(CC(C)C)c(=O)n(C)c1=O)c1ccccc1 (centres undefined)	–	12µM	–	9.3µM	–	–
CCOC(=O)CNC(=O)C1(/C=C/c2ccccc2)CC(=O)N1c1ccc(OC)cc1 (centres undefined)	–	10.4µM	–	?	–	–
Cc1ccc(C(=O)Nc2ccc(Br)c(C(F)(F)F)c2)cc1	11.2µM	?	–	11.7µM	–	–
CN(CC(=O)Nc1ccc(Cl)cc1)C(=O)c1cccc(S(=O)(=O)N(C)C)c1	–	?	–	10.4µM	–	–
Cc1c(NC(=O)c2ccc(N3CCCC3)c([N+](=O)[O-])c2)cccc1-c1nc2ccccc2s1	?	10µM	–	?	–	–
Cc1ccc(CNC(=S)NC2CCC(C(C)(C)C)CC2)cc1 (centres undefined)	?	9.3µM	–	12µM	–	–
SMILES	HCV inh	Pf growth 48h	AmpC inh no detg	Pf growth 96h	AMA1-RON2 inh	AmpC inh detg
Cc1cc(-c2ccc(S(=O)(=O)N3CCN(c4ccc(Cl)cc4)CC3)s2)on1	·	·	·	·	·	–
CC(=O)c1ccc(NC(=O)Cn2c(-n3nc(C)cc3C)nc(C)cc2=O)cc1	·	·	·	·	·	–
CC(=O)Oc1ccc(-c2cccc(C(=O)OCC(=O)Nc3ccccc3Oc3ccccc3)c2)cc1	?	?	–	?	–	–
CC(OC(=O)CNC(=O)c1ccccc1)C(=O)Nc1ccc(S(=O)(=O)N2CCOCC2)cc1 (centres undefined)	–	–	–	–	–	–
CC1CCc2c(sc(NC(=O)C3c4ccccc4Oc4ccccc43)c2C(N)=O)C1 (centres undefined)	–	?	–	6.57µM	–	–
O=C(N1CCOCC1)N(Cc1cccs1)C1CCCC1	–	–	–	7.4µM	–	?
CCCSCCCNC(=O)c1ccc2nc(Cc3ccccc3)oc2c1	·	·	·	·	·	–
CCC(=O)NCCCNc1nc2c(C)cccc2cc1C#N	?	–	–	–	–	–
CC(=O)Nc1ccc(NC(=O)c2c(C)nn(-c3ccccc3)c2-n2cccc2)cc1	·	·	·	·	·	–
Cc1cc(F)ccc1NC(=O)Cn1cc(S(=O)(=O)NC(C)C)c(S(=O)(=O)NC(C)C)c1	·	·	·	·	·	–
COc1ccc(OCc2cc(C(=O)NCCCc3ccccc3)no2)c(Cl)c1	–	?	–	9.3µM	–	–
O=C1NC2(CCCCC2)C(=O)N1c1ccc(Cl)cc1	–	–	–	4.7µM	–	–
CN(C)c1ccc(C(CNC(=O)c2ccccc2F)c2c[nH]c3ccccc23)cc1 (centres undefined)	–	?	–	?	–	–
CC(C)COc1ccc(N)cc1OCC(C)C	2.8µM	–	–	–	–	–
O=C(O)Cn1c(C(=O)Nc2nc(-c3ccccc3Cl)cs2)cc2ccccc21	·	–	·	?	·	·
CCCCn1c(SCC(=O)Nc2cccc(OC)c2)nc2ccsc2c1=O	·	·	·	·	·	–
Cn1c(=O)c2c(SCc3ccccn3)nc(C3CC3)nc2n(C)c1=O	–	–	–	–	–	?
CCCC(C(=O)NCc1ccco1)N(C(=O)CNS(=O)(=O)c1ccc(Cl)cc1)C1CCCC1 (centres undefined)	–	12µM	–	–	–	–
CCC(C)(C)C1CCC(=NNc2nc3ccccc3[nH]2)CC1 (centres undefined)	?	10µM	–	10µM	–	–
CC1=C(C(=O)Nc2cccc(C(F)(F)F)c2)C2(CCCCCC2)OC1=O	·	·	·	·	·	–
Cc1ccc2c(n1)sc1c(=O)n(-c3cccc(C(F)(F)F)c3)nnc12	·	·	·	·	·	–
Cc1ccc(S(=O)(=O)N2CCOCC2)cc1NC(=O)CN1C(=O)NC2(CCCC2)C1=O	–	·	–	·	–	·
COc1ccc(C(=O)Nc2ccc(OCc3ccccc3)cc2)cc1[N+](=O)[O-]	?	–	–	–	–	?
